The text below walks through data of PubChem BioAssay (NCATS).

Each structure is given as a SMILES string. “And” between values parts separate entries of the source, which are not always exact repeats. Equal entries are not always repeated. Results filed as inconclusive are left out. The source made the active and inactive calls. Unless noted, calls come from the whole dose curve.

Test [1] addresses Estrogen receptor (Homo sapiens) (UniProt P03372). The experiment in a line: qHTS assay for small molecule antagonists of estrogen receptor alpha signaling (AID 588513; active = well fitted curve in the direction sought with a large enough effect in the signal ratio, with a control signal flat, not every such curve was filed as active; the % refers to the signal ratio; note: % is set by controls: 0 for no effect and ±100 for the full control effect). The essentials:
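Fluorescence from CCF4 substrate after 2 h at room temperature gave reporter activity; cells had been exposed to compound and 0.5nM 17-beta-estradiol for 18 h at 37 C. Hill-equation fitting yielded IC50 and maximal response.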
In general terms: In qHTS, concentration-response curves come from the screen itself.

Test [2] shares this target. The experiment in a line: qHTS assay for small molecule agonists of estrogen receptor alpha signaling (AID 588514).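 Note: 0% = vehicle only and 100% = reference agonist; nearly all actives have a fitted effect of over 70% in size.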 In outline:
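ER-alpha-UAS-bla GripTite HEK 293 cells in medium with 2% charcoal/dextran-treated FBS were treated with compound titrations at 37 C for 18 hrs; beta-lactamase reporter read by CCF4 fluorescence after 2 hrs at RT.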

Test [3] addresses Glucocorticoid receptor (Homo sapiens) (UniProt P04150). The experiment in a line: qHTS assay for small molecule antagonists of glucocorticoid receptor signaling (AID 588533; active = well fitted inhibition curve with a large enough effect in the signal ratio, with a control signal flat, not every such curve was filed as active; the % refers to the signal ratio; note: % is set by controls: 0 for no effect and ±100 for the full control effect). The essentials: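 Antagonist-mode qHTS: compound titrations added to GRE-bla HeLa cells, then dexamethasone 2 nM final; 18 h, 37 C. CCF4 FRET fluorescence normalized to dexamethasone and DMSO; IC50 from Hill fit.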

In test [4] the target is Peroxisome proliferator-activated receptor delta (Homo sapiens) (UniProt Q03181). In words: qHTS assay for small molecule agonists of peroxisome proliferator-activated receptor delta signaling (AID 588534).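 Note: 0% = DMSO basal wells and 100% = positive control agonist at 10 µM.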 In outline:
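Cell-based beta-lactamase reporter assay run in agonist mode: cells seeded and incubated 5 hrs at 37 C, compounds added and incubated 18 hrs at 37 C. CCF4 dye fluorescence read after 2 hrs at RT; EC50 and efficacy from Hill fits.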

Test [5] concerns the target Peroxisome proliferator-activated receptor gamma (Homo sapiens) (UniProt P37231). In words: qHTS assay for small molecule agonists of peroxisome proliferator-activated receptor gamma signaling (AID 588536; active = well fitted curve in the direction sought with a large enough effect in the signal ratio, with a control signal flat, not every such curve was filed as active; the % refers to the signal ratio;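 note: 0% = DMSO basal wells and 100% = rosiglitazone at 2 µM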). In outline: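 Test agents, titrated, stimulated HEK293 UAS-bla cells overnight (16 h, 37 C). Substrate CCF4 was then added for two hours at room temperature before fluorescence reading.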

Test [6] shares this target. In words: qHTS assay for small molecule antagonists of peroxisome proliferator-activated receptor gamma signaling (AID 588537; active = well fitted inhibition curve with a large enough effect in the signal ratio, with a control signal flat, not every such curve was filed as active; the % refers to the signal ratio;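 note: reporter cells co-stimulated with 50 nM rosiglitazone agonist during compound treatment; % of control where 0% means no effect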). The essentials:
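Step one: plate 3000 HEK293 UAS-bla cells per well in medium with 1% stripped serum and hold 6-6.5 h at 37 C. Step two: add compound and 50 nM agonist for 16 h. Step three: CCF4 loading, fluorescence read.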

Test [7] in a line: qHTS assay for small molecule agonists of retinoid X receptor alpha signaling (AID 588544).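 For activation: 0% = DMSO basal wells and 100% = reference agonist.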 Particulars: HEK293T RXRa-UAS-bla, beta-lactamase reporter, 18 h; 530 nm emission.
The target in test [8] is Retinoic acid receptor RXR-alpha (Homo sapiens) (UniProt P19793). The test is described as above.
For test [9], the target named is Thyroid hormone receptor beta (Homo sapiens) (UniProt P10828). In words: qHTS assay for small molecule agonists of thyroid hormone receptor beta signaling (AID 588545). In outline: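 Cells (2500/well) were seeded, incubated 4 hrs at 37 C, dosed with a compound series, incubated 18 hrs, loaded with CCF4 dye for 2 hrs at RT, then read for fluorescence. Data were scaled between DMSO (0%) and 10 nM T3 (100%).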

Test [10] can be described thus: qHTS assay for small molecule antagonists of retinoid X receptor alpha signaling (AID 588546; active = well fitted inhibition curve with a large enough effect in the signal ratio, with a control signal flat, not every such curve was filed as active; the % refers to the signal ratio;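 note: cells stimulated with 9-cis-retinoic acid as agonist; % is set by controls: 0 for no effect and ±100 for the full control effect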). Particulars: HEK293T RXRa-UAS-bla, beta-lactamase ratio, antagonist mode; measured here: W530 green channel, cytotoxicity proxy. The essentials:
(§1)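 Beta-lactamase reporter inhibition, read as CCF4 fluorescence ratio (ex 405, em 460/530 nm) after 2 h at RT. HEK293T UAS-bla cells, 2500/well, were stimulated with 9-cis-RA at 500 or 100 nM final alongside test compound for 18 h at 37 C.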

In test [11] the target is Retinoic acid receptor RXR-alpha (Homo sapiens) (UniProt P19793). Described as above. Particulars: HEK293T RXRa-UAS-bla, beta-lactamase ratio, antagonist mode. In outline:
as §1

Test [12] addresses Thyroid hormone receptor beta (Homo sapiens) (UniProt P10828). The experiment in a line: qHTS assay for small molecule antagonists of thyroid hormone receptor beta signaling (AID 588547; active = well fitted inhibition curve with a large enough effect in the signal ratio, with a control signal flat, not every such curve was filed as active; the % refers to the signal ratio;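 note: cells stimulated with 0.4 nM T3 agonist during compound exposure; series mostly up to about 77 µM; % is set by controls: 0 for no effect and ±100 for the full control effect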). To be noted: TR-UAS-bla HEK293, beta-lactamase ratio, antagonist mode, 18 h. In outline:
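TR-UAS-bla GripTite HEK293 cells in 2% charcoal/dextran FBS medium; compounds 0.59 nM to 92 uM with T3 at 0.4nM final, 18 h at 37 C. Beta-lactamase read by CCF4 fluorescence (460/530 nm); Hill fits gave IC50 and efficacy.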

The nature of test [13]: qHTS assay for small molecule activators of the p53 signaling pathway (AID 651743; active = well fitted activation curve with a large enough effect in the signal ratio, not every such curve was filed as active; the % refers to the signal ratio; note: series mostly up to about 92 µM; % of control where 0% means no effect). Particulars: HCT-116 p53RE-bla, beta-lactamase FRET ratio, 16 h; activation: stronger effect = higher value. The essentials: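 HCT-116 p53RE-bla, 4,000 cells/well; 5 h settle; cpd/DMSO 16 h, 37 C; LiveBLAzer B/G 2 h RT; fluorescence intensity.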
A short description of test [14]: qHTS assay for environmental chemicals that activate the Aryl hydrocarbon Receptor (AhR) signaling pathway (AID 651777; active = well fitted curve in the direction sought with a large enough effect; an effect the other way counts as inactive or inconclusive; note: % of control where 0% means no effect; nearly all actives have a fitted effect of over 15% in size). To be noted: 1A2-DRE human hepatoma cells, luciferase, 24 h; activation: stronger effect = higher value. In outline:
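Following a 24 hr incubation with test chemicals at 37 C and 5% CO2, 1A2-DRE human hepatoma cells received One-Glo reagent; after 30 min at room temperature, luciferase output reflected CYP1A2 induction via AhR.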

A short description of test [15]: qHTS assay for small molecule agonists of the antioxidant response element (ARE) signaling pathway measured by Nrf2-dependant transcriptional activity (AID 720636; active = well fitted curve in the direction sought with a large enough effect in the repeat runs; an effect the other way counts as inactive or inconclusive;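 note: HepG2 cells with an ARE-driven luciferase reporter; % of control where 0% means no effect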). In outline:
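ONE-Glo luminescence, read 30 min after reagent addition at room temperature, reflected ARE reporter activity in HepG2 cells that had been incubated with compound for 16 hr at 37 C in 1% dialyzed FBS.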

Test [16] in a line: qHTS assay for small molecule agonists of the antioxidant response element (ARE) signaling pathway measured by Nrf2-dependant transcriptional activity - cell viability counter screen (AID 720653; active = well fitted curve in the direction sought with a large enough effect in the repeat runs; an effect the other way counts as inactive or inconclusive; note: % is set by controls: 0 for no effect and ±100 for the full control effect). To be noted: ARE-bla HepG2 viability, CellTiter-Glo ATP luminescence, 16 h; max response: stronger effect = lower value. In outline:
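ARE-bla HepG2 cells treated with compounds for 16 h at 37C; this counter screen measures viability as intracellular ATP by CellTiter-Glo luminescence after 30 min at room temperature.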

A short description of test [17]: qHTS assay for cell viability of HEK293 cells (AID 743288; active = well fitted curve in the direction sought with a large enough effect; an effect the other way counts as inactive or inconclusive; note: % is set by controls: 0 for no effect and ±100 for the full control effect; nearly all actives have a fitted effect of over 50% in size). To be noted: ATP luminescence (CellTiter-Glo), 18 h; max response: stronger effect = lower value. In outline: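 HEK293 parental, 2,000 cells/well; ≥5 h pre-incubation 37 C; pintool compound addition; 18 h, 37 C; CellTiter-Glo 30 min RT; luminescence read.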
Test [18] in a line: qHTS assay for cell viability of the p53RE-bla HCT-116 cell line (AID 743292; active = well fitted curve in the direction sought with a large enough effect; an effect the other way counts as inactive or inconclusive; note: % is set by controls: 0 for no effect and ±100 for the full control effect; nearly all actives have a fitted effect of over 55% in size). In outline: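 After plating at 4,000 cells per well and a 5 h rest at 37 C, HCT-116 cells carrying p53RE-bla received test chemicals in DMSO. Sixteen hours later at 37 C, CellTiter-Glo was added and luminescence recorded following 30 min at room temperature.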
Test [19] has as its target Peroxisome proliferator-activated receptor alpha (Homo sapiens) (UniProt Q07869). In words: qHTS assay for small molecule agonists of the peroxisome proliferator-activated receptor alpha (PPARalpha) signaling pathway (AID 651778; active = well fitted curve in the direction sought with a large enough effect; an effect the other way counts as inactive or inconclusive; note: % of control where 0% means no effect). Particulars: PathHunter PPARalpha complementation, chemiluminescence, 6 h; max response: stronger effect = higher value. The essentials: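 Enzyme-fragment complementation assay in which ligand-bound PPARalpha translocates and forms an active enzyme that generates chemiluminescence. Cells were plated overnight, exposed to compound for 6 hr at 37 C, and then given detection reagent for 60 min at room temperature.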

Test [20] addresses Vitamin D3 receptor (Homo sapiens) (UniProt P11473). The experiment in a line: qHTS assay for small molecule antagonists of vitamin D receptor signaling (AID 588541). The essentials:
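VDR-UAS-bla HEK293T cells in 2% charcoal-stripped FBS were stimulated with 1-alpha,25-dihydroxyvitamin D3 (3 nM final) plus compound for 16 h at 37 C. The beta-lactamase CCF4 readout was normalized to 50 nM agonist and DMSO, and Hill fits gave IC50.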

Chain of Peroxisome proliferator-activated receptor gamma (Homo sapiens) (P37231 whole entry, looked up): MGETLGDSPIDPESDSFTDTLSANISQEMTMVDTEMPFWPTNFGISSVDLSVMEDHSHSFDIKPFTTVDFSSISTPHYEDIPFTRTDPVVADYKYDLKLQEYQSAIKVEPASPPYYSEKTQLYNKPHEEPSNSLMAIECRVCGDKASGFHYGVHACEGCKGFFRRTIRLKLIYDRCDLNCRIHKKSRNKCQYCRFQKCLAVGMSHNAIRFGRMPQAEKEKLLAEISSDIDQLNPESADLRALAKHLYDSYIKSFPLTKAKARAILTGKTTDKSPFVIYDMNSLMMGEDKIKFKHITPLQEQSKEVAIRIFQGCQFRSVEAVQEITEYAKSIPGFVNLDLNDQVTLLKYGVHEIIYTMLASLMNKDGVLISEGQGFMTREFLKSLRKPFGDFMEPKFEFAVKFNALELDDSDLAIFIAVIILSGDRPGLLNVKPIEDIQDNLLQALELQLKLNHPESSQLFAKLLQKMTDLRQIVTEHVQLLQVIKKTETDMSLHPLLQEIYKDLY
Chain of Peroxisome proliferator-activated receptor delta (Homo sapiens) (Q03181 whole entry, looked up): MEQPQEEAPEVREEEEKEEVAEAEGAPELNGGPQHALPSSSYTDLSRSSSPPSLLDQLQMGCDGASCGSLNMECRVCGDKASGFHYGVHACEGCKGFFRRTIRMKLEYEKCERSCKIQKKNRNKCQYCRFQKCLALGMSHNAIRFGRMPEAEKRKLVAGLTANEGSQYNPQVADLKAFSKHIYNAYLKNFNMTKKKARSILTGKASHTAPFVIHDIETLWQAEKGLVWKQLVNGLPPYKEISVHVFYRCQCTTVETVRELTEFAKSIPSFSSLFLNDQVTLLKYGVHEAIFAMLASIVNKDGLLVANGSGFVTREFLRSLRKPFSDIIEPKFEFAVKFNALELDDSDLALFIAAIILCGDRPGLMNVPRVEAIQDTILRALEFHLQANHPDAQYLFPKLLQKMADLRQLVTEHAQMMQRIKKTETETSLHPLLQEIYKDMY
Chain of Thyroid hormone receptor beta (Homo sapiens) (P10828 whole entry, looked up): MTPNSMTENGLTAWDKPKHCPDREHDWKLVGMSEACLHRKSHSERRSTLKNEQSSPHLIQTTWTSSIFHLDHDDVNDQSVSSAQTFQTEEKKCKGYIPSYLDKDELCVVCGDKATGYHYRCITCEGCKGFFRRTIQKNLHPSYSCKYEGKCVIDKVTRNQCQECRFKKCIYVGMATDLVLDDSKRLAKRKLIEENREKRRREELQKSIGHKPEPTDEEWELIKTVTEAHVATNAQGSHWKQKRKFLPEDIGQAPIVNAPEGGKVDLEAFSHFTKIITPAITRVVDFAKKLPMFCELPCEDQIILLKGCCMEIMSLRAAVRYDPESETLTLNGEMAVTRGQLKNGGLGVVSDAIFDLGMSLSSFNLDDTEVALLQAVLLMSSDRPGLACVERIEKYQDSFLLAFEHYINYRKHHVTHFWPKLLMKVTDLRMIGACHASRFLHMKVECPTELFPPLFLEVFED
Chain of Vitamin D3 receptor (Homo sapiens) (P11473 whole entry, looked up): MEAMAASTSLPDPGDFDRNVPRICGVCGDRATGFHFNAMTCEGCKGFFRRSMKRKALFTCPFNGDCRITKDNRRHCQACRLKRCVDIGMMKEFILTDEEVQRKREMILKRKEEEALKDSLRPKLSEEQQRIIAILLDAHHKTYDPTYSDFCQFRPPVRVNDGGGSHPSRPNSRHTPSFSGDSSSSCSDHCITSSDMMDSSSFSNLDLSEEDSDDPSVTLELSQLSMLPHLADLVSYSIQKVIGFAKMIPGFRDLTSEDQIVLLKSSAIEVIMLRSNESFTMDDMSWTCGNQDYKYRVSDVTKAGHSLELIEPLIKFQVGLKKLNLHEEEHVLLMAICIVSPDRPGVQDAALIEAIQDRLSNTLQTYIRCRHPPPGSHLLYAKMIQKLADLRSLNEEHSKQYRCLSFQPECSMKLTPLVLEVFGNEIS
Chain of Retinoic acid receptor RXR-alpha (Homo sapiens) (P19793 whole entry, looked up): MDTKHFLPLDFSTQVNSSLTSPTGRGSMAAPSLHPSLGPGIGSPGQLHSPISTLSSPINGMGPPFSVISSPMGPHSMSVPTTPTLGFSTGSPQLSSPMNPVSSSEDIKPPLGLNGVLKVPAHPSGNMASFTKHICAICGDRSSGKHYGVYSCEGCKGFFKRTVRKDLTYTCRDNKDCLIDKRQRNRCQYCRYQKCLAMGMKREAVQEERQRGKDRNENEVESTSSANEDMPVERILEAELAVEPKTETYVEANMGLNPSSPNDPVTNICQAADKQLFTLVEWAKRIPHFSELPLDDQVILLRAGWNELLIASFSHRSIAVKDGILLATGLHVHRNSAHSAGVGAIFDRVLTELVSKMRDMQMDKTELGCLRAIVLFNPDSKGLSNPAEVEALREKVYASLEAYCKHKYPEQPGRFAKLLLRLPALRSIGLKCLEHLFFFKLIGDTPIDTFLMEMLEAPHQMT
Chain of Peroxisome proliferator-activated receptor alpha (Homo sapiens) (Q07869 whole entry, looked up, the tested form may be a part): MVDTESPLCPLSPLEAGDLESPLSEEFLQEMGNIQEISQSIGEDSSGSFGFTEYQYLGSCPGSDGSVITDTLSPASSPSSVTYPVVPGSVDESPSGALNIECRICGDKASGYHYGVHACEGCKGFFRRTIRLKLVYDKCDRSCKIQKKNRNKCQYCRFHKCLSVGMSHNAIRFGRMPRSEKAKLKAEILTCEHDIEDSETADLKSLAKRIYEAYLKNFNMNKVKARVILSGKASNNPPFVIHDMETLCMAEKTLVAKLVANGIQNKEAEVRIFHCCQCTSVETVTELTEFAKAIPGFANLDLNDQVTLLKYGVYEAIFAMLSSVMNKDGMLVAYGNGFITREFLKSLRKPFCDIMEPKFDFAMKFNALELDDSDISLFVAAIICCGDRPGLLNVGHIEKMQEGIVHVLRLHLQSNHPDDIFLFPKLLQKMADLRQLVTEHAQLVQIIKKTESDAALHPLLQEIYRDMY
Chain of Estrogen receptor (Homo sapiens) (P03372 whole entry, looked up): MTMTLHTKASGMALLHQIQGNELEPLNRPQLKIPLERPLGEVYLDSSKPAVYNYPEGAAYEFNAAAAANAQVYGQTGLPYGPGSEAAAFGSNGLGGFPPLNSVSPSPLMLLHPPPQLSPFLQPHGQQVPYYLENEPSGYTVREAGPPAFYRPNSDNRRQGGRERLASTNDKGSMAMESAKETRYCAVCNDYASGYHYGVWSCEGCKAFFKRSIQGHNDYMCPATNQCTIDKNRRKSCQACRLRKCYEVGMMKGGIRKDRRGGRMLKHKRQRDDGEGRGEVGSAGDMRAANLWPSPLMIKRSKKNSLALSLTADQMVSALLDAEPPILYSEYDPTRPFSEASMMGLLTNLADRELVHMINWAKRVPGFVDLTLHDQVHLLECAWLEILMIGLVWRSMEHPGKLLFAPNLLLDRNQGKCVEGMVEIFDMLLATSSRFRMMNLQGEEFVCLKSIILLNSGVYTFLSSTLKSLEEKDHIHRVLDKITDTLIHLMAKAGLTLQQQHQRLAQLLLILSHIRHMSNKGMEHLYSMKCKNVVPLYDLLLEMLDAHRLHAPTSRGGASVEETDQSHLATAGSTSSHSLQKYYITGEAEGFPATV
Chain of Glucocorticoid receptor (Homo sapiens) (P04150 whole entry, looked up): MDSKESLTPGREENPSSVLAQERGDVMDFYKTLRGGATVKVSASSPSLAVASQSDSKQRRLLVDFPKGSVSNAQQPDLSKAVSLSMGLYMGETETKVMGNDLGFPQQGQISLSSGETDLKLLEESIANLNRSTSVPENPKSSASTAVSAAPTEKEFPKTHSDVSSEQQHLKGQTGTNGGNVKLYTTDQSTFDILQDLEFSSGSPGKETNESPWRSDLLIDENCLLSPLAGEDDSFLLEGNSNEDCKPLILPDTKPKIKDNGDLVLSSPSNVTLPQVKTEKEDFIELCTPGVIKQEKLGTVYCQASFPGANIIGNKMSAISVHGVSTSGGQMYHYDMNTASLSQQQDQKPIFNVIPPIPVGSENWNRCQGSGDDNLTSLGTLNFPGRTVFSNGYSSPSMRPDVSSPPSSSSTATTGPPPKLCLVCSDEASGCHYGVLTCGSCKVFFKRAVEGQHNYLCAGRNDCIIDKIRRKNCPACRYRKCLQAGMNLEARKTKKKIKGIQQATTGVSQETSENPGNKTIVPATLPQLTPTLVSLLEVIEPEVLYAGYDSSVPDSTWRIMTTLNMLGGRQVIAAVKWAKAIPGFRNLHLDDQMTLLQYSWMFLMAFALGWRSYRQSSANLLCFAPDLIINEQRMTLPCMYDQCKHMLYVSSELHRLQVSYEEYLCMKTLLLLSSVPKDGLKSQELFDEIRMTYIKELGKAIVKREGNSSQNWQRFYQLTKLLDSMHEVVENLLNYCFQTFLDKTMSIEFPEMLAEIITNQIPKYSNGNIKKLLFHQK

With `c1cc2c3c(cccc3c1)CC2`, the Potency entry in test [1], in test [2], in test [3], in test [5], in test [6] and in [8] was “inactive” throughout. Moreover, the Potency result in test [9], in test [15] and in test [18] was “inactive” throughout. Also, in [4], the outcome was inactive. The max response in [7] was -7.15%; in test [10], -4.84%; in [11], -3.28% (inactive); in [16] it was 18.9% (inactive); in test [17] it was -7.08% (inactive). Moreover, the activity change % (negative = inhibition) in test [12] was 3.51% (inactive). In addition, the figures for the activation in test [13] and in test [14] were 5.25% (inactive) and 0.274% (inactive), respectively.
For `CCCC1COC(Cn2cncn2)(c2ccc(Cl)cc2Cl)O1` (stereo not given), the Potency result in [1], in test [2], in test [3], in test [5], in test [6] and in test [8] was “inactive” throughout. The Potency result in [9], in [15] and in test [18] was “inactive” in each case. For the same compound, the compound was called inactive in [4]. Also, the max response in test [7] is 1.7%; in test [10], 5.44%; in [11] it was 2.1% (inactive); in test [19], -0.724% (inactive) and -0.169% (inactive); in [16], -18.4% (inactive) and -18.3% (inactive); in [17], -21.6% (inactive) and -21.9% (inactive). In addition, the activity change % (negative = inhibition) in test [12] is 12.9% (inactive) and 0.314% (inactive). The activation in test [13] is -6.14% (inactive).
As to `O=S1OC[C@@H]2[C@H](CO1)[C@@]1(Cl)C(Cl)=C(Cl)[C@]2(Cl)C1(Cl)Cl` (stereo not given in full), the Potency result in [1], in test [2], in [5], in [6], in [20] and in test [8] was “inactive” each time. Also, the Potency entry in [9], in test [15] and in test [18] was “inactive” each time. In addition, the max response was -0.24% in test [7]; 9.73% and 12.8% in test [10]; -70.2% (inactive) and -50.2% (inactive) in test [11]; -0.211% (inactive) and 0.181% (inactive) in test [19]; -3.19% (inactive) and 3.58% (inactive) in [16]; -26.6% (inactive) and -23.3% (inactive) in test [17]. For the same compound, in [12], the activity change % (negative = inhibition) was 3.09% (inactive). Also, the activation in [13] was -3.81% (inactive) and -3.84% (inactive); in test [14] it was 0.042% (inactive) and 0.216% (inactive).
`CC(C)(C)N(NC(=O)c1ccc(Cl)cc1)C(=O)c1ccccc1`: the Potency entry in test [1], in [2], in [3], in test [5], in test [6] and in test [20] was “inactive” in each case. In addition, the Potency result in test [8], in test [9], in test [15] and in [18] was “inactive” throughout. In test [4], the compound was classed as inactive. In addition, the max response is -8.46% in [7]; -5.95% in [10]; 4.87% (inactive) in test [11]; -3.24% (inactive) in [19]; -5.92% (inactive) in [16]; -8.37% (inactive) in test [17]. Further, the activation in test [14] was 1.26% (inactive).
For `O=C1NCCN1Cc1ccc(Cl)nc1`, the Potency entry in test [1], in test [2], in test [3], in test [5], in test [20] and in test [8] was “inactive” in each case. Further, the Potency result in [9] and in test [15] was “inactive” each time. The result in test [4] was inactive. The max response in test [7] is -6.75%; in test [10] it was -14.8%; in test [11] it was -5.19% (inactive); in test [19] it was -0.72% (inactive); in test [16], 1.67% (inactive); in test [17] it was 1.96% (inactive). Also, the activity change % (negative = inhibition) in test [12] was 2.45% (inactive). Besides, the activation was -0.206% (inactive) in [13] and -0.434% (inactive) in [14].
